# Measured values: PubChem BioAssay (NCATS)
# “And” between values parts separate entries of the source, which are not always exact repeats. Identical values can stand only once. Inconclusive results are not listed. Values without a mark were called inactive. The source made the active and inactive calls. Calls come from the whole dose curve; as a rule, active = well fitted inhibition curve with a large enough effect; inconclusive = small, poorly fitted or top-dose-only effect; inactive = flat fitted curve, though single readings scatter.
# Test: Primary qHTS for inhibitors of nuclear receptor binding SET domain protein 2 (NSD2) in an isogenic RCH-ACV NSD2 p.E1099K mutant (9B) (AID 1645876); note: nearly all actives have a fitted effect of over 70% in size
# Details: RCH-ACV (leukaemia line) NSD2 E1099K (9B) viability, CellTiter-Glo, 72 h; series mostly up to 44.9 µM; activity change, negative = viability loss: at the top concentration
# % is set by controls: 0 for no effect and ±100 for the full control effect; potency is the fitted concentration of half-maximal effect.
SMILES,Potency,"activity change, negative = viability loss"
O=C(O)/C=C/c1ccc(-c2ccc(O)c(C34CC5CC(CC(C5)C3)C4)c2)cc1,325 nM (active),
CC(C)CCC1(O)C(=O)C(C)(C)C(O[C@@H]2O[C@H](CO)[C@@H](O)[C@H](O)[C@H]2O)C(C)(C)C1O (some centres not stated),,-6.01% [at 17.3 µM]
C=C(C(=O)O)C1CC(O)C2(C)CCCC(=C)C2C1 (configuration not stated),,-18.3%
CC1=C(C(=O)OCc2ccccc2)C(c2ccc(-c3ccccc3)cc2)NC(=O)N1CCCCCC(=O)O (configuration not stated),,-23%
C=C1C(=O)O[C@@H]2/C=C(\C)C(=O)/C=C/[C@](C)(O)C[C@@H](OC(=O)C(C)C)[C@@H]12,401 nM (active),
CC1(C)[C@@H](O)CC[C@]2(C)[C@H]3CC=C4[C@@H]5C[C@](C)(C(=O)O)CC[C@]5(C)CC[C@@]4(C)[C@]3(C)CC[C@@H]12,,3.28%
Cc1ccc([N+](=O)[O-])cc1S(=O)(=O)N(C)/N=C/c1cnc2ccc(Br)cn12,12.9 nM (active) and 93.4 nM (active),
COc1cc(/C=C/C(=O)OC[C@H]2O[C@@](CO)(O[C@H]3O[C@H](CO)[C@@H](O)[C@H](O)[C@H]3O)[C@@H](OC(=O)/C=C/c3ccc(O)c(OC)c3)[C@@H]2O)ccc1O,,-8.66% [at 17.3 µM]
Cc1cc(=O)oc2c(C=O)c(O)ccc12,18300 nM (active),
COc1cc2c(cc1OC)N1C(=O)C[C@]34C=CCN5CC[C@@H]2[C@@H](CC3)[C@]514,,-5.31%
CC1=C(CCC(C)O[C@@H]2O[C@H](CO)[C@@H](O)[C@H](O)[C@H]2O)C(C)(C)CCC1=O (some centres not stated),,-3.35%
C[C@]12C[C@@H](O)[C@@H]3C[C@@]1(O[C@@H]1O[C@H](CO)[C@@H](O)[C@H](O)[C@H]1O)[C@]3(COC(=O)c1ccccc1)C(=O)O2,,3.74% [at 17.3 µM]
